Substitutions are numbered along the chain they refer to; changes in the protein carry UniProt numbers. Over roughly 16,000 sequences, “ka relative to ugcaugu” has its median near 0.096; the highest 2% begin near 0.35. This excerpt belongs to a sample that is enriched for the highest values.
T1: RBFOX1 RRM RbFoxmut (Fox-RRM*) (Homo sapiens, UniProt Q9NWB1 109-208, R118D;E147R;N151S;E152T)
T1 sequence: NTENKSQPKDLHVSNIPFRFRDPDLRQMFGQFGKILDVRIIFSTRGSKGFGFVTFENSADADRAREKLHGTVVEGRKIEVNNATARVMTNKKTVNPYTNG

B1: AUGUAUG (DNA:RNA)
RNA: GGGAGACCGGAAUUCAGAUUGUCCAUGUAUGUUAAAUCCCGUCGUAGCCACCA
DNA 1: CAATCTGAATTCCGGTCTCCC
DNA 2: TGGTGGCTACGACGGGATT
B2: AUGUAUC (DNA:RNA)
RNA: B1 RNA with G31C
DNA 1: CAATCTGAATTCCGGTCTCCC
DNA 2: TGGTGGCTACGACGGGATT
B3: AUGUAGA (DNA:RNA)
RNA: B1 RNA with U30G, G31A
DNA 1: CAATCTGAATTCCGGTCTCCC
DNA 2: TGGTGGCTACGACGGGATT
B4: AUGUAAA (DNA:RNA)
RNA: B1 RNA with U30A, G31A
DNA 1: CAATCTGAATTCCGGTCTCCC
DNA 2: TGGTGGCTACGACGGGATT
B5: ACGUAUC (DNA:RNA)
RNA: B1 RNA with U26C, G31C
DNA 1: CAATCTGAATTCCGGTCTCCC
DNA 2: TGGTGGCTACGACGGGATT
B6: AUAUGUA (DNA:RNA)
RNA: B1 RNA with G27A, A29G, G31A
DNA 1: CAATCTGAATTCCGGTCTCCC
DNA 2: TGGTGGCTACGACGGGATT
B7: UAUUAUG (DNA:RNA)
RNA: B1 RNA with A25U, U26A, G27U
DNA 1: CAATCTGAATTCCGGTCTCCC
DNA 2: TGGTGGCTACGACGGGATT
B8: UAAGUUC (DNA:RNA)
RNA: B1 RNA with A25U, U26A, G27A, U28G, A29U, G31C
DNA 1: CAATCTGAATTCCGGTCTCCC
DNA 2: TGGTGGCTACGACGGGATT
B9: GGAUAGG (DNA:RNA)
RNA: B1 RNA with A25G, U26G, G27A, U30G
DNA 1: CAATCTGAATTCCGGTCTCCC
DNA 2: TGGTGGCTACGACGGGATT
B10: UUGUAUU (DNA:RNA)
RNA: B1 RNA with A25U, G31U
DNA 1: CAATCTGAATTCCGGTCTCCC
DNA 2: TGGTGGCTACGACGGGATT
B11: CCCGAGU (DNA:RNA)
RNA: B1 RNA with A25C, U26C, G27C, U28G, U30G, G31U
DNA 1: CAATCTGAATTCCGGTCTCCC
DNA 2: TGGTGGCTACGACGGGATT
B12: UCAGAUC (DNA:RNA)
RNA: B1 RNA with A25U, U26C, G27A, U28G, G31C
DNA 1: CAATCTGAATTCCGGTCTCCC
DNA 2: TGGTGGCTACGACGGGATT
B13: UCGCAUA (DNA:RNA)
RNA: B1 RNA with A25U, U26C, U28C, G31A
DNA 1: CAATCTGAATTCCGGTCTCCC
DNA 2: TGGTGGCTACGACGGGATT
B14: UCGCAGA (DNA:RNA)
RNA: B1 RNA with A25U, U26C, U28C, U30G, G31A
DNA 1: CAATCTGAATTCCGGTCTCCC
DNA 2: TGGTGGCTACGACGGGATT
B15: UCGCGCA (DNA:RNA)
RNA: B1 RNA with A25U, U26C, U28C, A29G, U30C, G31A
DNA 1: CAATCTGAATTCCGGTCTCCC
DNA 2: TGGTGGCTACGACGGGATT
B16: UCGCAUG (DNA:RNA)
RNA: B1 RNA with A25U, U26C, U28C
DNA 1: CAATCTGAATTCCGGTCTCCC
DNA 2: TGGTGGCTACGACGGGATT
B17: UCGCAUC (DNA:RNA)
RNA: B1 RNA with A25U, U26C, U28C, G31C
DNA 1: CAATCTGAATTCCGGTCTCCC
DNA 2: TGGTGGCTACGACGGGATT
B18: UGAACAA (DNA:RNA)
RNA: GGGAGACCGGAAUUCAGAUUGUCCUGAACAAUUAAAUCCCGUCGUAGCCACCA
DNA 1: CAATCTGAATTCCGGTCTCCC
DNA 2: TGGTGGCTACGACGGGATT
B19: AUUUACA (DNA:RNA)
RNA: B1 RNA with G27U, U30C, G31A
DNA 1: CAATCTGAATTCCGGTCTCCC
DNA 2: TGGTGGCTACGACGGGATT
B20: UGAUGCG (DNA:RNA)
RNA: B18 RNA with A28U, C29G, A30C, A31G
DNA 1: CAATCTGAATTCCGGTCTCCC
DNA 2: TGGTGGCTACGACGGGATT
B21: UUGUGGU (DNA:RNA)
RNA: B1 RNA with A25U, A29G, U30G, G31U
DNA 1: CAATCTGAATTCCGGTCTCCC
DNA 2: TGGTGGCTACGACGGGATT
B22: ACACGAA (DNA:RNA)
RNA: B18 RNA with U25A, G26C, A28C, C29G
DNA 1: CAATCTGAATTCCGGTCTCCC
DNA 2: TGGTGGCTACGACGGGATT
B23: GCGUAAC (DNA:RNA)
RNA: B1 RNA with A25G, U26C, U30A, G31C
DNA 1: CAATCTGAATTCCGGTCTCCC
DNA 2: TGGTGGCTACGACGGGATT
B24: GGACGCA (DNA:RNA)
RNA: B18 RNA with U25G, A28C, C29G, A30C
DNA 1: CAATCTGAATTCCGGTCTCCC
DNA 2: TGGTGGCTACGACGGGATT
B25: UUAGUGG (DNA:RNA)
RNA: B1 RNA with A25U, G27A, U28G, A29U, U30G
DNA 1: CAATCTGAATTCCGGTCTCCC
DNA 2: TGGTGGCTACGACGGGATT
B26: GCAUUGC (DNA:RNA)
RNA: B1 RNA with A25G, U26C, G27A, A29U, U30G, G31C
DNA 1: CAATCTGAATTCCGGTCTCCC
DNA 2: TGGTGGCTACGACGGGATT
B27: GACAUGC (DNA:RNA)
RNA: B18 RNA with U25G, G26A, A27C, C29U, A30G, A31C
DNA 1: CAATCTGAATTCCGGTCTCCC
DNA 2: TGGTGGCTACGACGGGATT
B28: GUCCGCU (DNA:RNA)
RNA: B1 RNA with A25G, G27C, U28C, A29G, U30C, G31U
DNA 1: CAATCTGAATTCCGGTCTCCC
DNA 2: TGGTGGCTACGACGGGATT
B29: GGCAUGC (DNA:RNA)
RNA: B18 RNA with U25G, A27C, C29U, A30G, A31C
DNA 1: CAATCTGAATTCCGGTCTCCC
DNA 2: TGGTGGCTACGACGGGATT
B30: GCAUGCU (DNA:RNA)
RNA: B1 RNA with A25G, U26C, G27A, A29G, U30C, G31U
DNA 1: CAATCTGAATTCCGGTCTCCC
DNA 2: TGGTGGCTACGACGGGATT
B31: GCCAUGC (DNA:RNA)
RNA: B18 RNA with U25G, G26C, A27C, C29U, A30G, A31C
DNA 1: CAATCTGAATTCCGGTCTCCC
DNA 2: TGGTGGCTACGACGGGATT
B32: GUCAUGC (DNA:RNA)
RNA: B1 RNA with A25G, G27C, U28A, A29U, U30G, G31C
DNA 1: CAATCTGAATTCCGGTCTCCC
DNA 2: TGGTGGCTACGACGGGATT
B33: ACAUGCU (DNA:RNA)
RNA: B1 RNA with U26C, G27A, A29G, U30C, G31U
DNA 1: CAATCTGAATTCCGGTCTCCC
DNA 2: TGGTGGCTACGACGGGATT
B34: CGCAUGC (DNA:RNA)
RNA: B18 RNA with U25C, A27C, C29U, A30G, A31C
DNA 1: CAATCTGAATTCCGGTCTCCC
DNA 2: TGGTGGCTACGACGGGATT

Each binder was assayed against T1, RBFOX1 RRM RbFoxmut (Fox-RRM*) (assay: EMSA; HiTS-Eq, 1 nM pool, 10 min; buffer printed only for the single-RNA assays: 10 mM Tris pH 7.5, 150 mM NaCl, 3.4 mM EDTA, 0.001% NP-40, 30 C). Conditions: tags: His6 N-terminal (pET28a); label: 5' 32P.
Outline: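 Relative association constants, normalised to the cognate motif, were derived by comparing read counts of each RNA species with those of the control reaction. The RNA sequenced was the free fraction, separated by 8% native PAGE after a 10 min equilibration in 50 µL of 1 nM 5′-radiolabelled RNA (7 randomized nucleotides) with increasing concentrations of purified wild-type or mutant RbFox RRM.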

Row | Binder | binding signal
1 | B1 | 1.19 KA relative to UGCAUGU
2 | B2 | 0.407 KA relative to UGCAUGU
3 | B3 | 0.152 KA relative to UGCAUGU
4 | B4 | 0.169 KA relative to UGCAUGU
5 | B5 | 0.185 KA relative to UGCAUGU
6 | B6 | 0.261 KA relative to UGCAUGU
7 | B7 | 0.158 KA relative to UGCAUGU
8 | B8 | 0.0634 KA relative to UGCAUGU
9 | B9 | 0.0913 KA relative to UGCAUGU
10 | B10 | 0.171 KA relative to UGCAUGU
11 | B11 | 0.094 KA relative to UGCAUGU
12 | B12 | 0.0785 KA relative to UGCAUGU
13 | B13 | 0.125 KA relative to UGCAUGU
14 | B14 | 0.0842 KA relative to UGCAUGU
15 | B15 | 0.104 KA relative to UGCAUGU
16 | B16 | 1.06 KA relative to UGCAUGU
17 | B17 | 0.597 KA relative to UGCAUGU

Row | Binder | binding signal
18 | B18 | 0.047 KA relative to UGCAUGU
19 | B19 | 0.119 KA relative to UGCAUGU
20 | B20 | 0.141 KA relative to UGCAUGU
21 | B21 | 0.164 KA relative to UGCAUGU
22 | B22 | 0.0925 KA relative to UGCAUGU
23 | B23 | 0.0833 KA relative to UGCAUGU
24 | B24 | 0.12 KA relative to UGCAUGU
25 | B25 | 0.0929 KA relative to UGCAUGU
26 | B26 | 0.134 KA relative to UGCAUGU
27 | B27 | 0.0819 KA relative to UGCAUGU
28 | B28 | 0.11 KA relative to UGCAUGU
29 | B29 | 0.739 KA relative to UGCAUGU
30 | B30 | 0.736 KA relative to UGCAUGU
31 | B31 | 0.109 KA relative to UGCAUGU
32 | B32 | 0.19 KA relative to UGCAUGU
33 | B33 | 0.102 KA relative to UGCAUGU
34 | B34 | 0.951 KA relative to UGCAUGU
